Assay results: PubChem BioAssay AID977607 (Broad Institute, 2014)
Out of some 1,500 compounds screened, about 460 (31%) were called active. Another 1% or so got no clear call; they are omitted.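 Rule for the calls: active = curve reaches 40% activation over neutral controls at an AC40 no higher than the top valid tested concentration; inconclusive = no clear call, values can overlap the other calls; inactive = signal moving opposite to the expected increase, and the rest.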 Only a sample is shown. Results with a measured potency or affinity are listed apart.

assay: activators of glucose-dependent insulin secretion, dose response, cell-based, INS-1E, Gaussia luciferase, luminescence, cherry-pick, set 2 (AID 977607); details: INS-1E GLuc insulin secretion reporter, 2-3 h, stronger effect = higher value; at 35 µM, 100% = signal doubled over neutral wells unless noted;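 note: 0% = median of the plate neutral control wells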

Max activation, inactive:
Cc1cccc(NCc2ccccc2)c1 -18.2% [at 0.0016 µM, 100% = signal doubled over neutral wells], Cc1ccc(NCc2cccc(B(O)O)c2)cc1 -34.5%, COc1ccc(/C=N/Nc2nc(-c3ccc(Cl)cc3)cc(C(F)(F)F)n2)c(OC)c1 30.4%, COc1ccccc1C(=O)N/N=C(\C)CC(=O)Nc1ccc2c(c1)OCCO2 15.2% [at 0.005 µM, 100% = signal doubled over neutral wells], S=C(NCc1ccccc1)Nc1ccc2cn[nH]c2c1 -24.4% [at 0.046 µM, 100% = signal doubled over neutral wells], CCOc1ncccc1C(=O)NNC(=O)c1ccccc1-n1cccc1 -7.28% [at 3.8 µM, 100% = signal doubled over neutral wells], CCOc1ncccc1C(=O)Nc1cccc(S(=O)(=O)NC2=NCCC2)c1 -12.4% [at 0.135 µM, 100% = signal doubled over neutral wells], CC(Oc1ccccc1Cl)C(=O)Nc1ccc(S(=O)(=O)Nc2nccs2)cc1 (stereo not given) -19.7% [at 0.135 µM, 100% = signal doubled over neutral wells], CCOc1ncccc1C(=O)NCc1ccc(C)cc1 -15% [at 0.046 µM, 100% = signal doubled over neutral wells], CNC(=O)c1cc(C(=O)c2ccccc2Br)c[nH]1 25.1% [at 0.135 µM, 100% = signal doubled over neutral wells], COC(=O)CN(c1cccc(C)c1)S(=O)(=O)c1ccccc1 23.2% [at 0.42 µM, 100% = signal doubled over neutral wells], CCN(CC(=O)Nc1ccccc1OC)C(=O)C1CCCC1 -15.2% [at 3.8 µM, 100% = signal doubled over neutral wells], O=C(Nc1ccc(F)cc1)N1CCCCN2[C@@H](CO)[C@@H](c3ccc(C#Cc4ccccc4)cc3)[C@@H]2C1 21.6% [at 0.0016 µM, 100% = signal doubled over neutral wells], O=C1CC(NS(=O)(=O)c2cccs2)CN1c1cccc(F)c1 (stereo not given) -15.9% [at 11 µM, 100% = signal doubled over neutral wells], C=CCNC(=O)COc1coc(CN2CCN(C(=O)c3ccco3)CC2)cc1=O -8.4% [at 0.046 µM, 100% = signal doubled over neutral wells], CCn1ncc2c1C(=O)NC1c3ccccc3C(=O)N21 (stereo not given) -17.7% [at 0.0016 µM, 100% = signal doubled over neutral wells], c1ccc2nc3c(nc2c1)c1ccccc1n3CCN1CCOCC1 -14.9% [at 0.005 µM, 100% = signal doubled over neutral wells], CC(=O)Nc1nc(C)nc(-c2ccccc2OC(C)=O)n1 -19.4% [at 0.046 µM, 100% = signal doubled over neutral wells], O=c1c2ccccc2nc(-c2ccco2)n1/N=C/c1ccco1 -20.6% [at 0.0016 µM, 100% = signal doubled over neutral wells], O=c1c2ccccc2nc(-c2ccco2)n1Cc1ccccc1 -18.2% [at 0.046 µM, 100% = signal doubled over neutral wells], CSc1ncccc1C(=O)NCCc1ccccc1F 23.1% [at 3.8 µM, 100% = signal doubled over neutral wells], O=C(NCCCNc1ccnc2cc(Cl)ccc12)c1ccccc1F -28.3%, COCCOc1ccc(C(F)(F)F)cc1NC(=O)c1ccccc1F -23.9% [at 3.8 µM, 100% = signal doubled over neutral wells], O=S(=O)(c1cccs1)N1CN(C2CCCCC2)c2nc3ccccc3nc21 -12.2%, Cc1ccc(OCC(=O)NNC(=O)CCC(=O)Nc2ccc(C)cc2C)cc1 -27.6% [at 3.8 µM, 100% = signal doubled over neutral wells], Cc1ccc(S(=O)(=O)N(CC(=O)Nc2ccc(C)cc2C)C(=O)N2CCN(C)CC2)cc1 42% [at 0.046 µM, 100% = signal doubled over neutral wells], CC(=O)N1CCN(C(=O)COC(=O)c2ccc(S(C)(=O)=O)cc2)CC1 25.9%, CCC(=O)Nc1nnc(Sc2ccc(N(C)C)cc2)s1 -22.3% [at 0.046 µM, 100% = signal doubled over neutral wells], CCSc1nnc(NC(=O)c2csc(C)c2)s1 -21.3% [at 0.0016 µM, 100% = signal doubled over neutral wells], CCC(CC)NC(=O)CN1CCN(S(=O)(=O)c2cccs2)CC1 -15.7% [at 3.8 µM, 100% = signal doubled over neutral wells], Cc1nnc2c(NCCC(C)C)nc3ccccc3n12 -15%, CC1(C)Cc2c(cnn2-c2ccccc2)C(NC(=O)CCN2CCCC2=O)C1 (stereo not given) -18.4%, Cc1ccc(-n2ncc3c2CC(C)(C)CC3NC(=O)CCCN2CCCC2=O)cc1 (stereo not given) -26.8% [at 0.046 µM, 100% = signal doubled over neutral wells], CCn1nc(NC(=O)c2ccco2)c2cc3ccccc3nc21 61.7% [at 11 µM, 100% = signal doubled over neutral wells], CCCn1nc(NC(=O)c2ccco2)c2cc3ccccc3nc21 -15.7% [at 0.0016 µM, 100% = signal doubled over neutral wells]
